Pf growth 96h = inhibits malaria parasite growth, 96 h | P. falciparum luciferase reporter growth, 96 h | Potency, µM (series often up to 28.7 µM), for the others: at the highest dose activity change, negative = inhibition, actives largely listed as inhibitors | 6.9% of 320,000 active | AID 504834
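Readout is luminescence from an integrated firefly luciferase in P. falciparum. Red cells, 2% hematocrit and 0.05% parasitemia final, were cultured with compound through two parasite generations (96 hours) at 37 C, 5% CO2.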
HCV inhibitor = blocks hepatitis C virus; Huh7.5.1 HCVcc-Cre infection, luciferase reporter, 44 h; Potency, µM (doses to about 41.8 µM), without a hit: at the highest dose activity change, negative = inhibition, most hits filed as inhibitors; 3.4% of 340,000 active
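1,000 cells/well; 4 h culture; + compound; + HCVcc-Cre (~0.5 moi); 44 h; luciferase substrate, RT 15 min; read 15 sec.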
Pf growth 48h = inhibits P. falciparum growth in the first generation, 48 h; P. falciparum luciferase growth in erythrocytes, 48 h; Potency, µM (doses to about 28.7 µM), for inactives: at the top dose activity change, negative = inhibition, most hits filed as inhibitors; 5.9% of 310,000 active
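Read-out is firefly luciferase luminescence from an integrated reporter in P. falciparum, so falling signal marks reduced parasite growth. Infected erythrocytes were at 2% hematocrit and 0.1% parasitemia (final) in Albumax-supplemented RPMI 1640.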
AmpC detergent = AmpC beta-lactamase inhibition with detergent present. 0.041% of 370,000 active. AmpC hydrolysis of nitrocefin, absorbance 480 nm, 0.01% Triton. P00811. Potency, µM (titrated, usually from 114 µM), without a hit: at the top dose activity change, negative = inhibition, actives largely listed as inhibitors. AID 485294;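 note: 0% = no-compound wells and -100% = no-enzyme wells; nearly all actives have a fitted effect of over 25% in size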
Target sequence (P00811 whole entry, looked up): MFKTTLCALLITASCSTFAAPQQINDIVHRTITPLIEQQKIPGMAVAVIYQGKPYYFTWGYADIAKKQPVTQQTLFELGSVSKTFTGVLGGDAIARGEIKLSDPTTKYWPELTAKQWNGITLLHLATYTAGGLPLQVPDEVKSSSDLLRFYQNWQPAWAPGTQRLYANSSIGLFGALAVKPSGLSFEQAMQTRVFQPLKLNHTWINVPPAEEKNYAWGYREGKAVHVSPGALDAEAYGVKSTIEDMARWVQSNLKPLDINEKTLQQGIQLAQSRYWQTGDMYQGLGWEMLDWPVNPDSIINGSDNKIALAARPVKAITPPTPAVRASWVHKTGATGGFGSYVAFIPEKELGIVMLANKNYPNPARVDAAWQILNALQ
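20 mM phosphate pH 7.0 + 0.01% (detergent screen) or 0.0001% Triton X-100; 5.3 nM AmpC reagent; cpd preinc 15 min RT; nitrocefin (800 uM stock) to start; A480 q20 s × 4 min; Activity was normalised to no-enzyme and no-compound control wells.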
AMA1-RON2 inh = disrupts binding of P. falciparum AMA1 to RON2. AlphaScreen AMA1-biotinylated RON2 peptide binding. Potency, µM (top dose mostly 58.2 µM), for the others: top-dose activity change, negative = inhibition, hits mostly inhibitors. 0.2% of 360,000 active. AID 720542;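 note: 0% = vehicle wells and -100% = peptide control; nearly all actives have a fitted effect of over 45% in size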
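AMA1 (3D7) with his tag at 25 nM final met compounds first, then biotinylated RON2 peptide at 25 nM; detection used donor plus acceptor beads, 10 µg/mL apiece, read by AlphaScreen after 30 min at room temperature.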
AmpC inh no detg = inhibitors of E. coli AmpC beta-lactamase without detergent; P00811; AmpC nitrocefin hydrolysis, absorbance 480 nm, 0.0001% Triton; Potency, µM (doses to about 57.1 µM), without a hit: at the top dose activity change, negative = inhibition, hits mostly inhibitors; 0.52% of 330,000 active; AID 485341;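 note: plate controls were no compound for no effect and no enzyme for full effect; nearly all actives have a fitted effect of over 20% in size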
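20 mM phosphate pH 7.0 + 0.01% (detergent screen) or 0.0001% Triton X-100; 5.3 nM AmpC reagent; cpd preinc 15 min RT; nitrocefin (800 uM stock) to start; A480 q20 s × 4 min; Activity was normalised to no-enzyme and no-compound control wells.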
Starred values were filed as active, the others as inactive; ? = inconclusive; / = not tested or not shown; ! = not confirmed by another sample; [ ] = remark or other dose. Shown are actives, neighbours in structure and some others; about 11% of the full set was active somewhere. Calls come from the whole dose curve; as a rule, active = well fitted curve in the direction sought with a large enough effect; inconclusive = small, poorly fitted or top-dose-only effect, or another doubt; inactive = no such curve, though single readings can be large; an effect the other way counts as inactive or inconclusive. Unless noted, % is set by controls: 0 for no effect and ±100 for the full control effect; potency is the fitted concentration of half-maximal effect.

SMILES | Pf growth 96h | HCV inhibitor | Pf growth 48h | AmpC detergent | AMA1-RON2 inh | AmpC inh no detg
Fc1ccccc1OCCCCCN1CCCC1 | -3.1% | 4.0% | ? | -8.0% | 2.4%[2.32 µM] | 12.1%
CCN(c1ccccc1)S(=O)(=O)c1cc(C(=O)NCC(c2ccco2)N2CCCCC2)ccc1C (centres undefined) | / | ? | / | / | -7.9% | 39.9%
FC(F)(F)c1cnc(-c2cnc(-c3ccncc3)nc2)c(Cl)c1 | 106.9% | -28.7% | 59.3% | -4.1% | 16.0% | -13.5%
Cc1ccc(C)c(N(CC(=O)NC2CCCC2)S(=O)(=O)c2ccccc2)c1 | 13.1µM* | -2.9% | -17.1% | -5.6% | -0.6% | 56.3%
CCOC(=O)N1CCc2c(sc(NCc3cc(OC)ccc3OC)c2C(=O)Nc2cc(OC)ccc2OC)C1 | / | / | / | -7.1% | / | /
COc1ccc(N2C(=O)CSC2c2ccc([N+](=O)[O-])cc2)cc1 (centres undefined) | 5.22µM* | -21.1% | / | -13.6% | 0.9% | -9.2%
N#CCCN/N=C(/Cc1nc2ccccc2[nH]1)c1cccc(Cl)c1 | / | ? | 10.4µM* | 6.0% | 28.8% | -27.7%
COc1ccc2c(C)c(CCC(=O)NCc3ccc(Cl)cc3)c(=O)oc2c1C | / | / | / | -10.3% | / | /
COc1ccc2c(c1)CC(C(=O)NCc1ccc(F)cc1)CO2 (centres undefined) | / | / | / | 18.4% | / | /
CCc1ccc(OCC(=O)Nc2ncc3c(n2)CC(C)(C)CC3=O)cc1 | 3.29µM* | -9.5% | 8.5% | 5.0% | 0.1% | -19.9%
O=C(NCC1CCCO1)C(=Cc1cccc([N+](=O)[O-])c1)C(=O)NCC1CCCO1 (centres undefined) | 13.1µM* | ? | ? | -6.4% | 26.6% | -16.8%
CCN(CC)C(=O)c1sc2c(c1C)c(=O)n(-c1ccc(C)c(C)c1)c(=O)n2Cc1cc(=O)n2c(C)cccc2n1 | / | / | / | 3.1% | / | /
CCOC(=O)c1ccc(NC(=O)CCn2ccc(C)n2)cc1 | / | / | / | 0.8% | / | /
Cc1ccccc1C(=O)Nc1sc2c(c1C(=O)N1CCCCC1)CCC(C)C2 (centres undefined) | / | / | / | 2.4% | / | /
COc1ccc2[nH]cc(C(=O)CN3CCCC(C)C3)c2c1 (centres undefined) | 22.5% | -19.6% | -6.4% | -2.0% | -3.2% | -35.7%
CC1CCN(C(=O)COC(=O)c2ccccc2C(=O)c2ccccc2)CC1 | / | 2.7% | / | / | 9.2% | 3.1%
COc1cccc(NC(=O)CSc2nc3ccccc3c(=O)n2CCCC(=O)NCC2CCCO2)c1 (centres undefined) | 9.28µM* | -11.8% | ? | -10.5% | -6.1% | 182.9%
CCOc1ccc(CCNC(=O)c2ccc(C)c(S(=O)(=O)N3CCOCC3)c2)cc1OCC | / | 10µM* | / | / | -3.5%[11.6 µM] | /
O=C(CSc1nc(-c2ccccc2)c2ccccc2n1)Nc1ccc(F)cc1 | / | / | / | 26.0% | / | /
CCCc1nccn1S(=O)(=O)c1cc(Br)ccc1OC | / | / | / | 7.6% | / | /
Cc1ccc2oc(=O)c(S(=O)(=O)c3ccc(C(C)(C)C)cc3)cc2c1 | / | / | / | 20.5% | / | /
O=C(NCc1cccnc1)c1ccc(NS(=O)(=O)c2ccc(F)cc2)cc1 | 6.57µM* | 3.9% | ? | 4.3% | -3.4% | -26.6%
CN1CCN(C(=O)c2ccc3c(c2)NC(=O)/C(=C/c2ccccc2)S3)CC1 | ? | 11.2µM* | ? | -0.2% | 2.6% | 137.9%
O=C(Nc1cccc(-c2nnc(-c3ccco3)o2)c1)C(c1ccccc1)c1ccccc1 | 5.22µM* | ? | / | -2.8% | -0.3% | -44.8%
COC1C=CO[C@@]2(C)Oc3c(C)c(O)c4c(O)c(c(C=NN5CCN(C)CC5)c(O)c4c3C2=O)NC(=O)/C(C)=C\C=CC(C)C(O)[C@@H](C)C(O)C(C)[C@H](OC(C)=O)C1C (some centres undefined) | 0.601µM* | / | 0.953µM* | / | / | /
SMILES | Pf growth 96h | HCV inhibitor | Pf growth 48h | AmpC detergent | AMA1-RON2 inh | AmpC inh no detg
O=C(Nc1ccc(S(=O)(=O)NCc2cccnc2)cc1)c1ccco1 | -19.9% | ? | -25.5% | -13.1% | 12.4% | -9.3%
CC(C)(C)c1csc(NC(=O)CSc2nc3ccccc3c(=O)[nH]2)n1 | 62.3% | 14.6% | -28.5% | -14.6% | -9.8% | -7.4%
COc1cc2c(cc1OC)C(c1cc(Br)ccc1F)N(C(=O)CCl)CC2 (centres undefined) | ? | ? | 8.28µM* | -0.8% | -5.2% | -1.4%
CC(=O)N1CCC2(CC1)C(C#N)=C(N)Oc1n[nH]c(CSc3ccc(C)cc3)c12 | 6.57µM* | 8.2% | 32.4% | -7.1% | 9.8% | -36.0%
Cc1cc(-c2ccc(S(=O)(=O)Nc3ccc(Cl)cc3C)cc2)on1 | / | / | / | 11.4% | / | /
O=C1C(Cl)=C(NCCCO)C(=O)c2ccccc21 | / | 12.6µM* | ? | ? | -8.9% | -14.6%
CCCn1c2c(c(O)c(C(=O)NC)c1=O)CCCC2 | ? | ? | -25.2% | ? | 0.0% | -8.8%
CCOC(=O)c1nnn(-c2nonc2N)c1-c1ccc(Cl)cc1 | ? | -1.2% | 11.7µM* | 4.0% | 3.1% | 1.2%
COc1ccc(C2SCC(=O)N2c2ccc(F)cc2)cc1 (centres undefined) | 2.62µM* | -1.0% | 12.8% | 1.7% | 14.4% | -5.9%
COC(=O)N1c2ccccc2CCc2ccccc21 | 36.0% | ? | 7.38µM* | -0.1% | -9.3% | -0.4%
Cc1ccc(C2=NN(C(=O)CCl)C(c3ccco3)C2)o1 (centres undefined) | 6.57µM* | 8.91µM* | 10.4µM* | -8.9% | 2.6% | -0.7%
Clc1cccc(N2CCN(c3nc4ccccc4c4nc(-c5ccccc5)nn34)CC2)c1 | / | / | / | 16.2% | / | /
COc1ccccc1NC(=O)c1oc2ccccc2c1NC(=O)C1CC1 | 14.7µM* | -26.9% | 11.7µM* | 3.4% | 5.2% | -35.1%
CN(C)c1ccc(NC(=O)C2(c3cccs3)CCOCC2)cc1 | / | / | / | 4.1% | / | /
O=C(Nc1ccc(NC(=S)NC(=O)c2ccccc2Cl)cc1)c1cccc(Cl)c1 | / | 25.1µM* | / | / | -10.1% | /
C=CCn1c(COc2cccc(C)c2)nnc1SC(C)C(=O)NC1CC1 (centres undefined) | 13.1µM* | 1.9% | ? | 0.4% | 85.8% | 24.3%
COC(=O)c1cc(OC)c(OC)cc1NC(=O)c1ccc2c(c1)CCN2S(=O)(=O)c1ccccc1 | / | / | / | 20.7% | / | /
COc1ccc(-c2nnc3n(CCc4ccccc4)c(=O)c4ccccc4n23)cc1OC | 11.7µM* | ? | 19.7% | -2.4% | 0.7% | -8.0%
O=C(Oc1ccc(NC2=C(Cl)C(=O)c3ccccc3C2=O)cc1)c1ccc([N+](=O)[O-])cc1 | 30.9% | ? | 16.8% | -4.6% | -11.9% | -21.9%
